Sampled rows, rich in hits. Any-hit rate of the full collection: about 2.2%.
LGR2 inh – inhibitors of bursicon-induced Drosophila LGR2 receptor cAMP signaling | HEK293 LGR2, CRE-luciferase, bursicon-stimulated, 4 h | inhibition, % at 9.99 µM | AID 720647 | 380,000 compounds, 0.35% hits;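 active = drop in luminescence signal, shown as inhibition above about 50% in the replicate tests, limit read from the data, passing the limit was not always enough; inconclusive = probably only some replicates passing the limit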;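 also: agonist challenge used bursicon conditioned medium at about half maximal strength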
LMP1 NFkB inh – Epstein-Barr LMP1 NF-kappaB reporter inhibition; LMP1-induced NF-kappaB luciferase reporter cells, luminescence; AID 504558; 350,000 compounds, 0.69% hits; inhibition, % at 12.5 µM; in the data active = inhibition above about 41%; inconclusive = no clear call, values can overlap the other calls;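 also: 0% = neutral control wells and 100% = reference inhibitor control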
PAX8 reporter – lowers PAX8-driven luciferase in RMG-I cells. RMG-I TPO-luciferase reporter, SteadyGlo, 24 h. inhibition, % at 12.6 µM. 360,000 compounds, 1.2% hits;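 active = mean replicate inhibition at least 60% with every replicate also reaching 60%; inconclusive = only one of the two criteria is met; inactive = mean below 60% and not all replicates reaching 60%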;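 also: luciferase light reporting Pax8 driven TPO promoter activity; plate controls were median of neutral control wells for no effect and mitoxantrone controls for full effect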
Shn3 3UTR inh – reduces Shn3 3'UTR luciferase signal in osteoblasts; inhibition, % at 12.5 µM; Clone20 osteoblast Shn3 3'UTR firefly luciferase, 24 h; 360,000 compounds, 0.52% hits; AID 588674;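 active = mean inhibition of at least 75% with every replicate also reaching 75%; inconclusive = mean inhibition at least 75% but some replicate below; inactive = mean inhibition below 75%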;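 also: 0% = median of neutral control wells and 100% = pilot-screen positive control compound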
MITF TRPM1 inh – reduces MITF-dependent TRPM1 promoter luciferase signal. SK-MEL-5 TRPM1 promoter luciferase, 24 h. inhibition, % at 12.5 µM. AID 488899. 330,000 compounds, 0.83% hits;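 active = mean inhibition across replicates of 60% or more, whatever share of single replicates reaches that level; inconclusive = some that reach 60%, reason not given; inactive = mean inhibition across replicates below 60%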
EWS-Fli inh – inhibitors of EWS/Fli oncoprotein transcriptional activity. A673 NR0B1-luciferase reporter, viability-normalised. inhibition, % at 12.6 µM. 350,000 compounds, 0.67% hits. AID 651661;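 active = mean inhibition of at least 50% after viability correction, with every replicate also passing that limit; inconclusive = mean reaches 50% but only one of two replicates passes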;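 also: firefly luciferase signal divided by Alamar Blue viability fluorescence both relative to DMSO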
Active calls of the source: *; u = inconclusive; x = not tested or not shown.

SMILES | LGR2 inh | LMP1 NFkB inh | PAX8 reporter | Shn3 3UTR inh | MITF TRPM1 inh | EWS-Fli inh
C[C@@H]1CCCCO[C@@H](CN(C)Cc2ccc3c(c2)OCO3)[C@@H](C)CN([C@@H](C)CO)C(=O)c2cc(NS(=O)(=O)c3ccc(F)cc3)ccc2O1 | -5 | x | 25 | x | x | 5
COc1ccccc1C#Cc1ccc([C@H]2[C@@H](C#N)N(C(=O)C3CCC3)[C@H]2CO)cc1 | -8 | x | 64* | x | x | -17
COc1cccc2sc(Nc3nc(-c4ccncc4)cs3)nc12 | 2 | 4 | -3 | 20 | -5 | 63*
Cc1cc(CN2CCOCC2)c(O)c(C2(C)CCCCC2)c1 | x | -13 | x | 87* | -7 | x
Cc1cccc(-c2ccc([C@H]3[C@H]4CN(S(=O)(=O)c5cccc(C)c5)CCCCN4[C@H]3CO)cc2)c1 | 13 | x | 103* | x | x | 16
COc1ccc2c3c(n(C)c2c1)[C@H](CO)N(C(=O)c1ccc(F)cc1)CC31CCN(C(=O)c2ccc(F)cc2)CC1 | 18 | x | x | x | x | 16
CC(=O)N1CCN(c2ccc(NC(=O)c3ccc4c(c3)OCCO4)cc2Cl)CC1 | -36 | -7 | -34 | -10 | -36 | -67
O=C(Nc1ccc(N2CCOCC2)cc1)c1cnsn1 | x | 77* | x | 49 | 79* | x
Nc1ccc2cc3[nH]c4cc(N)ccc4c3nc2c1 | x | 62* | 90* | 90* | 83* | 42
O=C(Nc1ccc(N2CCN(C(=O)c3ccc(Cl)cc3)CC2)cc1)c1ccc2c(c1)OCCO2 | 26 | 25 | x | 89* | 73* | x
C[C@@H]1CN([C@H](C)CO)S(=O)(=O)c2ccc(C#Cc3ccc(F)cc3)cc2O[C@H]1CN(C)C(=O)NC1CCCC1 | 34 | x | x | x | x | 29
C[C@@H]1CN([C@H](C)CO)C(=O)Cc2cc(NC(=O)Nc3ccc(C(F)(F)F)cc3)ccc2O[C@@H]1CN(C)C(=O)NC1CCCCC1 | 13 | x | -1 | x | x | 19
CCCN(CC(=O)Nc1ccccc1C)C(=O)CCl | 1 | 72* | 61* | 3 | 63* | 40
CCOC(=O)c1c2c(n(Cc3ccccc3)c1C)C(=O)C(=O)c1ccccc1-2 | 104* | 14 | 125* | 89* | x | 69*
O=C(Cc1ccccn1)N[C@@H]1CC[C@H](CCn2cc(-c3ccc(F)cc3)nn2)O[C@H]1CO | 15 | x | 14 | x | x | x
CCN(c1ccccc1)S(=O)(=O)c1ccc(Cl)c(NC(=O)Nc2ccc(Cl)cc2C#N)c1 | 34 | 85* | 10 | 21 | 9 | -5
COCCn1c(C)cc(C(=O)CSc2nnc3ccccn23)c1C | 62* | 50* | 32 | 37 | 59 | 63*
CCOc1ccc(Nc2cc(C)nc(-n3nc(C)cc3C)n2)cc1 | x | 10 | 68* | 25 | 42 | x
O=C1C(O)=CC(=C(c2ccccc2)c2ccccc2)c2ccccc21 | -17 | 8 | 23 | 17 | 61* | -22
Cc1cc(=O)oc2cc(OCCCC[n+]3ccccc3)ccc12 | -2 | -14 | -5 | -47 | -9 | -26
Cc1cc(C)n(CCCN2CCC(C(=O)Nc3cccc(-c4cccc(F)c4)c3)CC2)n1 | -7 | -10 | 20 | 6 | 62* | 28
C/C=C/c1ccc([C@@H]2[C@@H](CO)N(C(=O)C3CCCCC3)C23CN(C(=O)NC(C)C)C3)cc1 | -2 | x | x | x | x | 0
C[C@H](CO)N1C[C@H](C)[C@H](CN(C)C(=O)Nc2cc(F)ccc2F)Oc2cc(C#CC3CC3)ccc2S1(=O)=O | -9 | x | x | x | x | -4
COc1ccc2c(c1)/C(=C\c1cccc(/C=C3/C(=O)Nc4ccc(OC)cc43)n1)C(=O)N2 | 74* | 89* | 27 | 96* | 98* | 67*
CN(C)c1ccc(-c2nc3ccccc3n2C)cc1 | 74* | 50* | x | 9 | 23 | x
SMILES | LGR2 inh | LMP1 NFkB inh | PAX8 reporter | Shn3 3UTR inh | MITF TRPM1 inh | EWS-Fli inh
O=C(/C=C/c1ccco1)Oc1cc(Br)cc(/C=N/NC(=O)c2ccccc2O)c1 | -8 | 61* | 10 | 94* | 25 | -3
O=C(COC(=O)c1ccc(F)c([N+](=O)[O-])c1)NC(=O)NCc1ccccc1 | x | 0 | 3 | 5 | 70* | 9
CO[C@@H]1CN(C)C(=O)c2ccc(NC(=O)c3ccc(-c4ccccc4)cc3)cc2OC[C@@H](C)NC[C@@H]1C | 0 | x | 16 | x | x | 16
CCC(=O)N1CC2(C1)[C@H](c1ccc(-c3ccccc3OC)cc1)[C@H](CO)N2C(C)=O | 2 | x | 0 | x | x | 2
C[C@@H]1CN([C@@H](C)CO)C(=O)c2cc(NC(=O)Nc3cccc4ccccc34)ccc2O[C@@H](C)CCCCO[C@H]1CN(C)CC1CC1 | -1 | x | -2 | x | x | -3
CC(C)NC(=O)N(C)C[C@@H]1OCCCC[C@H](C)Oc2ccc(NC(=O)c3ccccc3)cc2C(=O)N([C@H](C)CO)C[C@H]1C | 1 | x | -6 | x | x | x
COc1ccc(N/C=C2\CCc3ccccc3C2=O)cc1 | 81* | 24 | 58 | 21 | 48 | 43
O=C1C=C(NC2=CC3OC(c4ccccc4)OCC3OC2=O)CCC1 (configuration not stated) | 59* | -1 | 19 | 20 | 65* | -7
CC(C)C#Cc1ccc2c(c1)O[C@@H](CN(C)CC1CC1)[C@@H](C)CN([C@H](C)CO)S2(=O)=O | 14 | x | x | x | x | -14
CCOc1ccc2nc3cc(N=Nc4ccc(N)nc4N)ccc3c(N)c2c1 | x | -40 | x | -1 | 73* | x
COc1ccccc1-c1ccc(C2[C@@H]3CN(S(=O)(=O)c4ccc(C)cc4)C[C@H]2N3)cc1 (some centres not stated) | 9 | x | 11 | x | x | 4
COc1ccc(OC)c(NC2c3ncccc3C(=O)N2Cc2ccco2)c1 (configuration not stated) | -20 | -3 | x | -2 | -2 | 6
CC(=O)NC(c1ccco1)c1cc(F)c2cccnc2c1O (configuration not stated) | 2 | 32 | 13 | -14 | -3 | 26
COc1ccc(C(=O)N/N=C(\C)c2ccccn2)cc1OC | 11 | 27 | 70* | 91* | 73* | x
CCc1ccccc1N(CC(=O)NCc1ccco1)C(=O)c1snc(C(N)=O)c1N | x | 55* | x | -1 | 10 | x
COc1ccccc1S(=O)(=O)Nc1ccc2c(c1)C(=O)N(C)C[C@@H](OC)[C@H](C)CN[C@@H](C)CO2 | 1 | x | -26 | x | x | -5
O=C(Nc1nccs1)c1cc2c(s1)CCCCC2 | x | 52* | x | 29 | 46 | x
COCC#Cc1ccc([C@@H]2[C@@H](CO)N3C(=O)CN(C(=O)C4CCCC4)C[C@H]23)cc1 | 0 | x | x | x | x | 1
COc1cc(-c2csc(N3CCOCC3)n2)cc(OC)c1OC | -11 | -4 | x | 6 | 6 | x
COc1ccc(C(=O)N2CCN(c3ncnc4c(-c5ccccc5)nsc34)CC2)cc1 | x | 10 | -19 | 16 | 8 | x

Screening results from PubChem.
